Most compounds without a hit are left out; they make up all but 3.5% or so of the library.
KCNK9 block = blocks the human KCNK9 two-pore domain potassium channel; Q9NPC2; HEK293 KCNK9, FluxOR thallium flux fluorescence; stronger effect = lower value; B-score at 10 µM; 310,000 tested, 1.2% active;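 active means ratio B-score over 3 SD below the library mean, with starting fluorescence within 5 SD of its mean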;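 further: negative B-score means less thallium flux so channel inhibition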
Target sequence (Q9NPC2 whole entry, looked up, the tested form may be a part): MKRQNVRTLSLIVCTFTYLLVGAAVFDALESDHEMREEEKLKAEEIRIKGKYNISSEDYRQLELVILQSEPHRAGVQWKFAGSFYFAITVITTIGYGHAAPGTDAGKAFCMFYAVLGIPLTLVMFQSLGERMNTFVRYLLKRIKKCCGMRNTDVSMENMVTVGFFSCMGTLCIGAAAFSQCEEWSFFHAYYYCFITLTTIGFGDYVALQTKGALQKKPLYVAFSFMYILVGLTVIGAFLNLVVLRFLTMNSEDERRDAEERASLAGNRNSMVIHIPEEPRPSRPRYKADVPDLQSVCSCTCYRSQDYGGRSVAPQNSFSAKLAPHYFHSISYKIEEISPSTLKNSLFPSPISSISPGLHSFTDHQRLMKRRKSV
Kir21 block = Kir2.1 (mouse) channel inhibition | 310,000 tested, 0.85% active | AID 1672 | HEK293-Kir2.1, FluxOR thallium flux fluorescence; stronger effect = lower value | B-score at 10 µM;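 active means fluorescence ratio B-score at or below minus 3 SD of library scores, with starting-brightness B-score within 2 SD, cut at about -4.2 in these data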;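 further: channel flux triggered by added potassium and thallium sulfate stimulus; B-score of peak minus minimum fluorescence over baseline after thallium stimulus; more negative B-score means stronger Kir2.1 block with less thallium influx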
ANO1 block = blocks the mouse calcium-activated chloride channel TMEM16A | AID 588511 | HEK293 TMEM16A/YFP iodide influx fluorescence, ionomycin | Q8BHY3 | 310,000 tested, 1.2% active | normalized B-score (activity score, 25-100; higher = stronger inhibition) at 10 µM;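 active means ratio plate-corrected score three or more library SD toward inhibition, starting fluorescence score within five deviations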;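 further: score derived from kinetic fluorescence span divided by baseline fluorescence per well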
KCNK3 block = human KCNK3 channel inhibition, primary screen | AID 602410 | 340,000 tested, 0.84% active | CHO-KCNK3 thallium flux, FluxOR fluorescence; stronger effect = lower value | O14649 | B-score at 10 µM;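 active means B-score under library mean minus 4 SD, starting fluorescence ratio at most library mean plus 5 SD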;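 further: more negative B-score means stronger inhibition of thallium flux through KCNK3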
TMEM16A act = activates or potentiates the mouse TMEM16A chloride channel; Q8BHY3; B-score at 10 µM; AID 623877; 340,000 tested, 0.3% active; HEK293 TMEM16A/YFP-H148Q/I152L, iodide quench fluorescence; stronger effect = lower value;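 active means fluorescence-ratio B-score plate-corrected deviation score at least 3 library SD below zero, with starting fluorescence score within 5 deviations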;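 further: channel opened by trigger with iodide after compound preincubation; score built on the fluorescence ratio of max minus min over baseline; more negative score means more quench and so TMEM16A activation or potentiation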
KCNK3 confirm = confirmation of human KCNK3 two-pore domain potassium channel inhibitors; CHO-KCNK3 thallium flux, FluxOR fluorescence; 0% buffer, 100% carvedilol maximal block; shares compounds with KCNK3 block; 2,400 tested, 99% active; ratio percent of control, % at 10 µM;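 active means ratio percent of control, averaged over triplicates, above buffer control mean plus 5 SD, cut at about 64% in these data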;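 further: ratio is the fluorescence rise from min to max over baseline after thallium stimulus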
KCNK3 uninduced = activity in cells without induced KCNK3 expression; shares compounds with KCNK3 block; non-induced KCNK3 parental cells, FluxOR thallium flux; stronger effect = lower value; thallium flux ratio (lower = more inhibition) at 10 µM; 2,400 tested, 40% active; AID 651747;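 active means thallium flux ratio, averaged over three wells, more than 5 SD below the buffer control mean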;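 further: host cells are CHO cells without KCNK3 induction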
Numbers stand for hits; . = inactive; / = no result shown.

SMILES	KCNK9 block	Kir21 block	ANO1 block	KCNK3 block	TMEM16A act	KCNK3 confirm	KCNK3 uninduced
COc1ccc(N2CCN(C(=O)c3c(-c4c(F)cccc4Cl)noc3C)CC2)cc1	.	.	.	.	.	/	/
Cc1c(Nc2cc(Cl)c3nonc3c2[N+](=O)[O-])c(=O)n(-c2ccccc2)n1C	/	/	/	-17.6	.	145.0	0.096
Cc1ccc(S(=O)(=O)CCN2CCC(n3cccc3)CC2)cc1	.	.	.	.	.	/	/
CCSc1nc2ccccc2c(=O)n1CCc1ccc(OC)c(OC)c1	.	.	.	-9.4	.	98	.
CCN(CCCNC(=O)Cn1ncc2c([nH]c3ccc(C)cc32)c1=O)Cc1ccccc1	.	.	.	.	.	/	/
O=C(Nc1nccs1)c1cc(-c2ccco2)nc2ccccc12	.	.	.	.	.	/	/
CC(C(=O)NCC1CCCCC1)N(C)Cc1ccc(Cl)cc1 (stereo not drawn)	-7.17	.	.	-9.72	.	105.3	.
Cc1c(C(=O)OC(C)C)sc(NC(=O)C2CCCO2)c1C(=O)OC(C)C (stereo not drawn)	.	.	.	.	.	/	/
Nc1nc(N)c2[nH]c(-c3ccccc3)nc2n1	.	.	.	.	.	/	/
COc1ccc(CCNC(=O)CSc2cn(Cc3cccc(C)c3)c3ccccc23)cc1OC	.	.	.	-9.2	.	105	.
CCc1ccc(NC(=O)c2sc3nc(C)nc(N4CCN(c5ccccn5)CC4)c3c2C)cc1	.	.	.	-12.3	.	139.0	0.11
OC(Cn1cnnc1)c1ccccc1 (stereo not drawn)	.	.	.	.	.	/	/
Cc1[nH]c2ccc(F)cc2c1CCN(Cc1cccnc1)C(=S)Nc1ccccc1	.	.	.	-10.3	.	91.3	.
COc1cc(C(=O)NCC(=O)N/N=C/c2ccc(-c3ccc([N+](=O)[O-])cc3)o2)cc(OC)c1OC	.	.	.	-10.1	.	95.0	.
OCc1cn(-c2ccccc2)nc1-c1ccc(-c2nn(-c3ccccc3)cc2CO)cc1	.	.	.	.	.	/	/
CC(O)CNCCNCc1c(OCc2ccccc2)ccc2ccccc12 (stereo not drawn)	.	.	.	.	.	/	/
O=C1OC(c2ccccc2)(c2ccc3cc(O)ccc3c2)c2ccccc21 (stereo not drawn)	/	/	/	-16	.	128	0.11
c1ccc(CN2CCN(c3nc4ccccc4c4ccccc34)CC2)cc1	.	.	.	-11	.	98	.
CCN(CC)c1nc(-c2ccc(C(=O)NN)cc2)nc(-c2ccc(C(=O)NN)cc2)n1	.	.	.	-8.82	.	52.3	.
CCOC(=O)Cc1csc(NC(=O)COc2c(C)cccc2C)n1	.	.	.	-13	.	93	.
N#Cc1sc2nc3c(c(-c4ccco4)c2c1N)CCCC3	.	.	.	.	.	/	/
CN(C)S(=O)(=O)N(CC(=O)N(Cc1ccccc1)Cc1ccccc1)c1ccccc1	.	.	.	.	.	/	/
COc1ccccc1C(=O)Nc1c(C(=O)N(CCN(C)C)Cc2ccco2)oc2ccccc12	.	.	.	-11	.	125	0.14
Cn1c(-c2c(N)n(CCc3ccccc3)c3nc4ccccc4nc23)nc2ccccc21	-7.8	.	.	-8.8	.	158	0.1
COC(=O)c1cc(OC)c(OC)cc1NC(=O)c1cc(C(C)(C)C)oc1C	.	.	.	.	.	/	/
SMILES	KCNK9 block	Kir21 block	ANO1 block	KCNK3 block	TMEM16A act	KCNK3 confirm	KCNK3 uninduced
O=C(NCCCn1cccn1)C1CCC(=O)N(CCc2ccccc2)C1 (stereo not drawn)	.	.	.	.	.	/	/
O=C(Cc1cccs1)Nc1cccc(-c2nc3ccccc3o2)c1	.	.	.	-8.8	.	133	0.14
CC(=O)NC(CC(=O)Nc1nc(-c2ccc(N(C)S(C)(=O)=O)cc2)cs1)c1ccccc1 (stereo not drawn)	.	.	.	-10.5	.	59.0	.
Cc1ccc(C2CC(=O)c3cnc(N4CCN(c5ccccc5)CC4)nc3C2)cc1 (stereo not drawn)	.	.	.	.	.	/	/
COc1ccccc1N1CCN(C(=O)c2cc(=O)c3ccc(C)cc3o2)CC1	.	.	.	.	.	/	/
C=CCNC(=O)Cc1ccc(S(=O)(=O)N2CCOCC2)s1	/	/	/	.	.	/	/
CCOc1ccc(OCc2ccc(C(=O)N3CCOCC3)cc2)cc1	.	.	.	.	.	/	/
CCCCCCCCCCCNC(=O)c1ccoc1C	.	.	.	-8.85	.	96.3	.
O=C(COc1ccc(S(=O)(=O)NCc2ccccc2)cc1Cl)NCc1ccccn1	.	.	.	.	.	/	/
COc1cc(/C=C(\C#N)c2nc3ccccc3o2)ccc1O	.	.	.	.	.	/	/
Nc1nc(Cl)cc(N2CCCC2)n1	.	.	.	.	.	/	/
CCNc1sc(S(C)(=O)=O)nc1S(=O)(=O)c1ccc(Cl)cc1	.	.	.	.	.	/	/
Cc1cc(C(=O)Nc2ccc3ccccc3c2)c(C)o1	.	.	.	.	.	/	/
COc1ccc(OC)c(-c2csc(N(CC3CCCO3)C(=O)C3CCCCC3)n2)c1 (stereo not drawn)	.	.	.	-9.5	.	93	.
O=C(Nc1ccc2nc(SCc3ccc(Cl)cc3)sc2c1)c1ccccc1C(=O)N1CCOCC1	.	.	.	-8.74	.	97.0	.
Cc1cc(C)n2cc(CSCc3ccco3)nc2n1	.	.	.	-16.8	.	77.7	.
Cc1oc(-c2cccc3ccccc23)nc1CN1CCN(c2ncnc3ccccc23)CC1	.	.	.	-9.7	.	112	.
CC(C)CC(=O)Nc1nnc(S(=O)(=O)N(C)Cc2ccco2)s1	.	.	.	.	.	/	/
O=C(NC(=O)c1ccncc1)NC(c1ccccc1)c1ccccc1	.	.	.	.	.	/	/
COc1ccc(OCC(=O)NCCCCCCNC(=O)COc2ccc(OC)cc2)cc1	.	.	.	.	.	/	/
Cc1cc(C)n(-c2nc(C)nc(N)n2)n1	.	.	.	.	.	/	/
COC(=O)CSc1nnc2n(C3CCCCC3)c(=O)c3c4c(sc3n12)CCCC4	.	.	.	-9.52	.	96.0	0.153
